The results in this text go back to the antibiotic and cytotoxicity screens of Wong et al. (2023).

Molecules are shown by their SMILES. Out of some 39,000 compounds screened, about 1,500 (3.8%) were called active. This is one part of a sample in which actives are shown more often than they occur.

The experiment deals with HSkMC (human skeletal muscle cells). The experiment can be described thus: cytotoxicity call (relative viability < 0.9). The settings on record: 10 µM.
Turning to `Cc1ccc(S(=O)(=O)N(C)C[C@@H]2Oc3ccc(NS(=O)(=O)c4cn(C)cn4)cc3C(=O)N([C@H](C)CO)C[C@@H]2C)cc1`, the cytotoxicity call is “inactive”.

Regarding `C[C@@H]1CN([C@@H](C)CO)C(=O)Cc2cc(NS(=O)(=O)c3ccc(Cl)cc3)ccc2O[C@@H]1CN(C)Cc1ccc(Oc2ccccc2)cc1`, the cytotoxicity call is “active”. The entry for `O=C(C[C@@H]1CC=CC[C@H](NC(=O)OCC2c3ccccc3-c3ccccc32)C(=O)OC[C@H](Cc2ccccc2)NC1=O)N[C@H](CO)Cc1ccccc1` is “inactive”; for `C[C@@H]1CN([C@H](C)CO)C(=O)Cc2cc(NC(=O)Nc3ccc(C(F)(F)F)cc3)ccc2O[C@H]1CN(C)C(=O)NC1CCCCC1` it is “inactive”.

As to `C[C@@H]1CN([C@H](C)CO)C(=O)Cc2cc(NC(=O)Nc3ccc4c(c3)OCO4)ccc2O[C@@H]1CN(C)Cc1ccc(-c2ccccc2)cc1`, the cytotoxicity call was “active”.

Turning to `CN(C)CC(=O)N1[C@@H]2Cn3c(ccc(C4=CCCC4)c3=O)[C@H]1[C@@H](C(=O)NCC1CC1)[C@@H]2CO`, the cytotoxicity call is “inactive”. The entry for `Cc1ccc(S(=O)(=O)N(C)C[C@H]2Oc3ccc(NS(=O)(=O)c4c(C)noc4C)cc3CC(=O)N([C@H](C)CO)C[C@@H]2C)cc1` is “inactive”. Take `C[C@@H]1CN([C@H](C)CO)C(=O)Cc2cc(NS(C)(=O)=O)ccc2O[C@@H]1CN(C)C(=O)Nc1ccc(F)cc1`: the cytotoxicity call is “inactive”. For the compound `Cc1noc(C)c1NC(=O)N(C)C[C@H]1Oc2c(NC(=O)Nc3ccc(C(F)(F)F)cc3)cccc2C(=O)N([C@H](C)CO)C[C@@H]1C`, the cytotoxicity call was “inactive”. As for `C[C@@H]1CCCCO[C@H](CN(C)Cc2ccc(C(F)(F)F)cc2)[C@H](C)CN([C@@H](C)CO)C(=O)c2cc(NS(=O)(=O)c3ccc(Cl)cc3)ccc2O1`, the cytotoxicity call was “active”. The entry for `COCCCNc1ncnc(N)c1[N+](=O)[O-]` is “inactive”; for `C[C@@H]1CN([C@H](C)CO)C(=O)c2c(c3ccccc3n2C)-c2ccccc2CO[C@@H]1CN(C)Cc1cccc(C(F)(F)F)c1` it is “inactive”. The entry for `CCN(CC)C(=O)[C@@H]1C[C@@H](N)CN1S(=O)(=O)N1CCCCCC1` is “inactive”; for `CCC(=O)OCN1C(=O)C=CC1=O` it is “inactive”; for `COc1cc(-c2cc(=O)c3c(s2)N(Cc2ccco2)[C@@H](c2ccc(O)c(OC)c2)CC3=O)ccc1O` it is “inactive”. As to `COc1ccc2cc(C(C)C(=O)O)ccc2c1` (configuration not stated), the cytotoxicity call is “inactive”.

In the case of `c1csc(CNc2ccc(NCc3cccs3)cc2)c1`, the cytotoxicity call was “inactive”. For `C[C@@H]1CN([C@H](C)CO)C(=O)Cc2cc(NC(=O)Nc3ccc(F)cc3)ccc2O[C@H]1CN(C)Cc1ccc(-c2ccccc2)cc1`, the cytotoxicity call was “active”.

Consider `C[C@@H]1CN([C@@H](C)CO)C(=O)Cc2cc(NS(=O)(=O)c3cccs3)ccc2O[C@@H]1CN(C)S(=O)(=O)c1cccs1`, for which the cytotoxicity call is “inactive”. On to `Cc1ccc(S(=O)(=O)Nc2ccc3c(c2)C(=O)N([C@H](C)CO)C[C@@H](C)[C@H](CN(C)Cc2ccc(Cl)c(Cl)c2)OCCCC[C@@H](C)O3)cc1`, for which the cytotoxicity call is “inactive”.

For the compound `COc1ccc2c3c([nH]c2c1)[C@H](CO)N(C[C@]13CCN(CC1)Cc1ccc(cc1)F)C(=O)Nc1ccc(cc1)F`, the cytotoxicity call was “inactive”. The entry for `C[C@@H]1CN([C@H](C)CO)C(=O)c2cc(NC(=O)Nc3ccc(F)cc3)ccc2O[C@H]1CN(C)Cc1ccc(-c2ccccc2)cc1` is “active”; for `C/C=C/C(=O)N1CCC=CC1=O` it is “inactive”; for `C[C@@H]1CN([C@H](C)CO)C(=O)c2cc(NC(=O)Nc3ccc(F)cc3)ccc2O[C@@H]1CN(C)C(=O)Nc1cccc2ccccc12` it is “active”.

Turning to `C[C@@H]1CCCCO[C@@H](CN(C)CC2CC2)[C@H](C)CN([C@@H](C)CO)C(=O)c2cc(NC(=O)Nc3cccc4ccccc34)ccc2O1`, the cytotoxicity call is “inactive”. The entry for `C[C@@H]1CCCCO[C@@H](CN(C)C(=O)Nc2ccccc2)[C@@H](C)CN([C@H](C)CO)C(=O)c2cc(NC(=O)Nc3ccc4c(c3)OCO4)ccc2O1` is “inactive”; for `Cc1ncc([N+](=O)[O-])n1C[C@@H](O)CCl` it is “inactive”.

As to `CC(=O)OCC(=O)C12OC3(CCCC3)OC1CC1C3CCC4=CC(=O)C=CC4(C)C3(F)C(O)CC12C` (configuration not stated), the cytotoxicity call was “inactive”. The entry for `Cc1ccc(-c2ccc3c(c2)O[C@H](CN(C)C(=O)Nc2ccc(C(F)(F)F)cc2)[C@@H](C)CN([C@@H](C)CO)S3(=O)=O)cc1` is “active”; for `C[C@@H]1CNC[C@H](C)N1` it is “inactive”. `C[C@@H]1CCCCO[C@@H](CN(C)C(=O)Nc2ccc(F)cc2)[C@@H](C)CN([C@H](C)CO)C(=O)c2cc(NC(=O)C3CCCCC3)ccc2O1`: the cytotoxicity call is “inactive”. The entry for `COc1ccccc1C#Cc1ccc2c(c1)O[C@@H](CN(C)Cc1ccncc1)[C@H](C)CN([C@H](C)CO)S2(=O)=O` is “active”; for `C[C@@H]1CN([C@H](C)CO)C(=O)CCCn2nncc2CO[C@@H]1CN(C)S(=O)(=O)c1ccc(Oc2ccccc2)cc1` it is “inactive”; for `C[C@H](CO)N1C[C@H](C)[C@H](CN(C)Cc2ccncc2)Oc2c(NC(=O)Nc3cccc4ccccc34)cccc2C1=O` it is “inactive”. The entry for `COC(=O)C=Cc1cc(OC)c(OC)c(OC)c1` is “inactive”; for `C[C@H](CO)N1C[C@H](C)[C@H](CN(C)S(=O)(=O)c2cn(C)cn2)Oc2cc(C#Cc3cccc(F)c3)ccc2S1(=O)=O` it is “inactive”. The entry for `CCS(=O)(=O)Nc1ccc2c(c1)C(=O)N(C)[C@@H]1CC[C@@H](CC(=O)N[C@H]3CCN(Cc4ccccc4)C3)O[C@H]1CO2` is “inactive”; for `CC(=O)OCC(=O)NCCCOc1cccc(CN2CCCCC2)c1.Cl` it is “inactive”; for `C=C/C=C/[C@@H]1C(=C)CN([C@@H](Cc2ccccc2)C(=O)OC)[C@H]1[C@@H](O)CCn1cc(CCC(=O)NO)nn1` it is “inactive”.

Take `CC(=O)N1Cc2cc(C(=O)NCC(F)(F)F)nc(-c3cccc(-c4cc5ccccc5o4)c3)c2[C@H]1CCO`: the cytotoxicity call is “inactive”. With `Cc1cc2c(cc1C)N[C@@H](CC(N)=O)C(=O)N2`, the cytotoxicity call is “inactive”. For `C[C@H]1CCCCO[C@H](CN(C)Cc2ccc(Cl)c(Cl)c2)[C@@H](C)CN([C@@H](C)CO)C(=O)c2cc(NC(=O)Nc3ccc4c(c3)OCO4)ccc2O1`, the cytotoxicity call is “inactive”. For the compound `O=C(N1CCOCC1)[C@]1(CCS(=O)(=O)c2ccccc2)N=C(c2ccc(OCCCO)cc2)O[C@@H]1c1ccccc1`, the cytotoxicity call was “inactive”. The entry for `Cc1cn(-c2cc(NC(=O)c3ccc(C)c(Nc4nccc(-c5cnccn5)n4)c3)cc(C(F)(F)F)c2)cn1` is “active”; for `Oc1ccc(O)cc1` it is “inactive”; for `O=C(C[C@@H]1C[C@@H]2c3cc(NC(=O)Cc4ccncc4)ccc3O[C@@H]2[C@@H](CO)O1)NCc1cccc(F)c1` it is “inactive”. For `COc1ccc2c3c(n(c2c1)C)[C@H](CO)N(C[C@]13CN(C1)S(=O)(=O)c1cn(cn1)C)C(=O)Nc1ccc(cc1)F`, the cytotoxicity call was “inactive”. As to `CCC(=O)OC(CC(=O)O)C[N+](C)(C)C.[Cl-]` (configuration not stated), the cytotoxicity call was “inactive”. For the compound `COc1cc(C(=O)NCCCN2CCCN(CCCNC(=O)c3cc(OC)c(OC)c(OC)c3)CC2)cc(OC)c1OC`, the cytotoxicity call is “inactive”. The entry for `COc1cc(O)cc(OC)c1O[C@@H]1O[C@H](CO)[C@@H](O)[C@H](O)[C@H]1O` is “inactive”; for `C[C@H](CO)N1C[C@H](C)[C@@H](CN(C)C(=O)C2CCCCC2)Oc2cc(C#C[C@@H](C)O)ccc2S1(=O)=O` it is “inactive”.

For the compound `C[C@@H]1CN([C@H](C)CO)C(=O)c2c(c3ccccc3n2C)-c2ccccc2CO[C@H]1CN(C)C(=O)Nc1cccc(C(F)(F)F)c1`, the cytotoxicity call is “inactive”. The entry for `C[C@H](CO)N1C[C@H](C)[C@H](CN(C)C(=O)Cc2ccccn2)Oc2cc(-c3cccc(C(=O)N(C)C)c3)ccc2S1(=O)=O` is “inactive”; for `C[C@H](CO)N1C[C@H](C)[C@H](CN(C)Cc2ccc(-c3ccccc3)cc2)Oc2ccc(NS(=O)(=O)c3ccccc3)cc2CC1=O` it is “inactive”; for `C[C@H]1CN([C@@H](C)CO)C(=O)Cc2cc(NC(=O)c3ccncc3)ccc2O[C@H]1CN(C)C(=O)NC1CCCCC1` it is “inactive”. The entry for `C[C@@H]1CN([C@H](C)CO)C(=O)c2cc(NS(=O)(=O)c3cn(C)cn3)ccc2O[C@H]1CN(C)Cc1ccc2c(c1)OCO2` is “inactive”. For the compound `COc1ccc(S(=O)(=O)N(C)C[C@@H]2Oc3c(NS(=O)(=O)c4ccc(C)cc4)cccc3C(=O)N([C@@H](C)CO)C[C@@H]2C)cc1`, the cytotoxicity call was “inactive”.

As to `Cc1noc(C)c1NC(=O)Nc1ccc2c(c1)C(=O)N([C@H](C)CO)C[C@H](C)[C@H](CN(C)C(=O)Nc1ccccc1)OCCCC[C@@H](C)O2`, the cytotoxicity call is “inactive”. `C[C@@H]1CN([C@H](C)CO)C(=O)Cc2cc(NS(=O)(=O)c3ccc(F)cc3)ccc2O[C@@H]1CN(C)Cc1ccncc1`: the cytotoxicity call is “inactive”. The entry for `C[C@H](CO)N1C[C@H](C)[C@@H](CN(C)S(=O)(=O)c2cccs2)OCCCC[C@H](C)Oc2ccc(NC(=O)Nc3ccc4c(c3)OCO4)cc2C1=O` is “active”; for `c1cc(CCN2CCNCC2)ccn1` it is “inactive”.

As to `COc1cc(N2CCC(N(C)C)CC2)ccc1Nc1ncc(Cl)c(Nc2ccccc2P(C)(C)=O)n1`, the cytotoxicity call is “active”. The entry for `COc1ccc2c3c([nH]c2c1)[C@@H](CO)N(Cc1ccc(cc1)Cl)C[C@]13CCN(CCc2ccccc2)CC1` is “active”. The entry for `COc1ccc(S(=O)(=O)Nc2ccc3c(c2)C(=O)N([C@@H](C)CO)C[C@H](C)[C@@H](CN(C)C(=O)Nc2ccc(F)cc2)OCCCC[C@H](C)O3)cc1` is “inactive”; for `O=C(O)/C=C/C(=O)O` it is “inactive”. For `COc1ccc(S(=O)(=O)N(C)C[C@@H]2Oc3ccc(N(C)C)cc3CC(=O)N([C@@H](C)CO)C[C@H]2C)cc1`, the cytotoxicity call is “inactive”. The entry for `C[C@H]1CN([C@@H](C)CO)C(=O)c2c(c3ccccc3n2C)-c2ccccc2CO[C@H]1CN(C)C(=O)Nc1ccccc1C(F)(F)F` is “inactive”.
